HIF-2a block: HIF-2a reporter inhibitors, primary screen, luminescence, 786-0 RCC cells; 786-0 RCC cells HIF-2a reporter, luciferase luminescence, overnight; inhibition, % at 18.8 µM; 360,000 tested, 0.72% active;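 active means inhibition of the luminescence signal of 40% or more relative to plate controls, in a single-dose primary screen at 18.75 µM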
CF NFkB block: inhibitors of PAF-induced NF-kB signaling, primary screen, cell-based, GFP fluorescence, uHTS; 360,000 tested, 0.86% active; KKLEB NF-kB-GFP reporter, GFP fluorescence overnight; inhibition, % at 5 µM;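 active means at least 50% inhibition at 5 µM, scaled per plate between neutral and stimulator controls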;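 further: PAF is a Pseudomonas aeruginosa culture filtrate used as stimulus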
KKLEB cytotox: cytotoxicity in KKLEB CF airway cells, primary screen, cytotoxicity control for CF NF-kB inhibitor project, cell-based, uHTS, fluorescence assay plates | KKLEB CF airway cells viability, ATPlite luminescence, overnight; stronger effect = lower value; cells stimulated with P. aeruginosa culture filtrate | activity change (cytotoxicity), % at 5 µM | 360,000 tested, 0.36% active | AID 602141, 2011;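 active means corrected activity change at or below -50% at 5 µM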
TWEAK Fn14 block: inhibitors of TWEAK-Fn14 signaling, primary screen, luciferase reporter cells, uHTS. TWEAK-stimulated Fn14 reporter cells, luciferase luminescence, 8 h. inhibition, % at 10 µM. 360,000 tested, 2% active. AID 1159606, 2016; in the data active means inhibition above about 50%
TROY NFkB inh: inhibitors of TROY-driven NF-kB signaling, primary screen, Q293 LMP1-TROYcd cells, NF-kB luciferase, uHTS; inhibition, % at 10 µM; AID 1347056, 2019; Q293 LMP1-TROYcd NF-kB luciferase reporter, 4 h; 360,000 tested, 0.98% active;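 active means compounds whose plate-normalised and pattern-corrected inhibition of the luciferase reporter signal at the single screening dose is 50% or more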
Peg3 promoter: Peg3 promoter-driven luciferase inhibitors, primary screen, cell-based, HeLa, luciferase luminescence; HeLa PEG-Prom luciferase reporter, overnight; inhibition, % at 20 µM; 360,000 tested, 1.7% active; AID 588405, 2011;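 active means inhibition of at least 50% at 20 µM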
A number is an active result; 0 = inactive; - = no result given. The list is not random: actives were taken first. Their share in the collection is about 4%.

SMILES	HIF-2a block	CF NFkB block	KKLEB cytotox	TWEAK Fn14 block	TROY NFkB inh	Peg3 promoter
O=C(Nc1ccc(F)cc1)C(c1cc2ccccc2o1)N1CCN(c2cccc(C(F)(F)F)n2)CC1 (configuration not stated)	0	-	-	-	-	-
COc1ccc(C2CC(=O)c3sc(NC(C)=O)nc3C2)cc1 (configuration not stated)	0	0	0	72	62	0
CCN1CCN(CCCNC(=O)CCCn2nc(C)c3sc4ccccc4c3c2=O)CC1	0	0	0	0	0	0
O=C1C(Cl)=C(NCc2ccco2)C(=O)c2ccccc21	0	74	0	0	0	0
O=C1c2ccccc2C(=O)c2c(O)c(O)cc(O)c21	0	0	0	0	0	0
Cc1cn(C2CCCCO2)c(=O)[nH]c1=O (configuration not stated)	0	0	0	0	0	0
C(=N\NC1=Nc2cccc3cccc1c23)/c1ccccn1	0	51	0	63	0	0
CC1=CC(=O)C=C(C)C1=NOc1ccc([N+](=O)[O-])cc1	0	0	0	0	0	0
CCOc1ccc2nc(SCC(=O)NC3CCCCC3)[nH]c2c1	0	0	0	0	0	0
Cc1cccc(S(=O)(=O)NCCC(=O)OC(C)C(=O)NC(=O)NC2CCCCC2)c1 (configuration not stated)	0	0	0	0	0	0
O=C(N/N=C/c1ccc(F)cc1)c1c(O)c2ccccc2[nH]c1=O	0	0	0	0	0	0
Cc1ccc(C(=O)NCCc2ccccc2)cc1	54	0	0	97	67	0
CCC(=O)Nc1c(S(=O)(=O)c2ccccc2)c2nc3ccccc3nc2n1C(C)c1ccccc1 (configuration not stated)	0	0	0	50	73	0
Cc1ccccc1OCC(=O)OCC(=O)Nc1cc(S(C)(=O)=O)ccc1Cl	0	0	0	0	0	0
COc1ccc(/C=N/NC(=S)Nc2ccccc2[N+](=O)[O-])cc1O	0	0	0	93	86	0
COc1cc(-c2ccc(NC(=O)CN3CCC(C)CC3)c(OC)c2)ccc1NC(=O)CN1CCC(C)CC1	0	0	0	0	0	0
Cc1ccc(C(=O)CSc2nnc3c4ccccc4nc(C(C)(C)C)n23)cc1	0	0	0	0	51.9	0
Nc1nc2ccccc2n1CCN1CCCC1	0	0	0	0	0	0
Cc1cc(NC(=O)CSc2nc(C(C)C)nc3sc(C)c(C)c23)no1	0	0	0	0	0	0
Cc1ccc2nc(Cl)c3cc(C(=O)N(CCN(C)C)Cc4ccco4)sc3c2c1	0	0	0	0	0	93.1
CCn1c(=N)c(C(=O)NC)cc2c(=O)n3cccc(C)c3nc21	0	0	0	0	0	0
COc1ccc(F)c(C2C(C#N)=C(N)Oc3n[nH]c(C(C)(C)C)c32)c1 (configuration not stated)	0	0	0	0	0	0
COC(=O)C1=C(C)NC(=O)NC1c1ccc(N2CCC(c3ccccc3)=N2)cc1 (configuration not stated)	0	0	0	0	52	0
CC(C)(C)N=Cc1cc(-c2ccccc2)sc1O	0	0	0	0	0	0
CC(C)N(c1ccccc1)c1ccc(NC(=O)[C@@H]2O[C@H](CO)[C@H](O)[C@H](O)[C@H]2O)cc1	0	0	0	0	0	0
SMILES	HIF-2a block	CF NFkB block	KKLEB cytotox	TWEAK Fn14 block	TROY NFkB inh	Peg3 promoter
O=C(Nc1ccc(F)cc1)C(c1ccccc1)N1CCN(CC(=O)N2CCOCC2)CC1 (configuration not stated)	0	0	0	0	0	0
O=S(=O)(NC1c2cccc3cccc(c23)C1N1CCNCC1)c1ccc(Cl)cc1 (configuration not stated)	0	0	0	0	0	77
CC(C)OC(=O)c1cc(C(=O)c2cc(Br)ccc2O)coc1=N	0	0	0	0	0	0
CC(C)c1ccc(-n2c(-c3ccccc3)c[n+]3c2CCc2ccccc2-3)cc1	0	51.1	-53.8	84.2	58.9	67.5
Cc1cc(O)c(C=O)c2c1C(=O)Oc1c(CO)c(O)c3c(c1O2)C(O)OC3=O (configuration not stated)	0	0	0	56	0	0
c1csc(-c2nc(CN3CCSCC3)cs2)c1	0	0	0	60.2	0	0
O=C(Nc1cnc2sccn2c1=O)c1ccc(Cl)cc1Cl	0	0	0	56	0	0
O=C1CCCC2=C1C1(CCCC1)N=C(Nc1nc3ccccc3o1)N2	0	0	0	0	0	0
Cc1c(C(=O)N2CCN(c3ccccc3)CC2)sc2ncnc(N3CCN(c4ccccn4)CC3)c12	0	0	0	0	0	56.1
Cc1cc(Br)ccc1SCC(=O)OCC(O)=C(C#N)c1nc2ccccc2[nH]1	0	0	0	0	0	66
CCCn1c(CN(Cc2ccccc2)Cc2ccccc2)nc2c1c(=O)n(C)c(=O)n2C	0	0	0	0	0	0
Cc1nc(C(=O)N/N=C/c2[nH]ncc2Br)cs1	0	0	0	0	0	0
O=C(CCNS(=O)(=O)c1cccc2nsnc12)Nc1ccc2c(c1)OCCO2	0	0	0	58	0	0
N/C(=N\OC(=O)c1ccccc1[N+](=O)[O-])c1ccccn1	0	0	0	0	0	0
CCOc1ccc2[nH]c3c(N4CCN(C(=O)c5ccco5)CC4)ncnc3c2c1	0	0	0	0	0	0
COc1ccc2[nH]c(=O)cc(C(=O)O)c2c1	0	0	0	0	0	0
COc1ccc(C(C(=O)NC2CCCC2)N(C(=O)c2snc(-c3ccc(F)cc3)c2N)c2cccc(F)c2)cc1 (configuration not stated)	0	0	0	0	0	51
CCc1nnc(SCC(=O)NC2CCCCC2)nc1CC	0	0	0	0	0	77
Cc1[nH]n(-c2ccccc2)c(=O)c1N=Nc1cccc(C(=O)O)c1	64	0	0	58	0	64
COc1cccc(/C=N/Nc2nc3ccccc3n3cnnc23)c1O	0	0	0	0	0	70.5
CCOc1ccc(/C=C/C(O)=C2/C(=O)N(C)C3(C)CC2c2ccccc2O3)cc1OC (configuration not stated)	61.7	0	0	0	0	0
CC(=O)c1ccc(NC(=O)c2ccc(NC(=O)CCS(=O)(=O)c3cccs3)cc2)cc1	0	0	0	0	51	0
C=CCNc1ncnc2c1cnn2-c1ccc(OC)cc1	0	0	0	0	0	0
CCCCCCNC(=O)OC12CN(C(=O)OC(C)C)N(C(=O)OC(C)C)CC1(O)CN(S(=O)(=O)c1ccc(C)cc1)C2 (configuration not stated)	0	0	0	0	0	83.7

Screening data: PubChem, Sanford-Burnham Center for Chemical Genomics
